Source: PubChem BioAssay (several laboratories)
H9c2 protect = protects H9c2 cardiomyocytes from peroxide injury; H2O2 injury protection, ATPLite, 2 h; protection from H2O2 cell death, % at 20 µM; 360,000 compounds, 0.63% hits; AID 588492;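 active = compounds giving at least 50% protection of heart cells from peroxide-induced death in the single-dose screen, raw or plate-pattern-corrected value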;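 also: 0% = DMSO wells with peroxide and 100% = DMSO wells without peroxide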
Mot1-301 SUMO = inhibitors of SUMOylation pathway: yeast Mot1-301 growth rescue. 320,000 compounds, 1% hits. S. cerevisiae Mot1-301 growth rescue, ATP luminescence, 38.5C; percent above DMSO median, 100 means doubled. growth rescue, % at 18.8 µM;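 active = every valid replicate shows activation above 250% relative to neutral control wells; inactive = the rest, any valid replicate at or below 250%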;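 also: OY570 slx delta 5 strain wells were the positive control but not used for scaling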
AI-2 QS modul = Vibrio harveyi AI-2 quorum sensing modulation. 300,000 compounds, 0.4% hits. AID 2094. activity change, % at 7.5 µM. Vibrio harveyi JMH597 AI-2 luminescence/OD600 ratio, 9 h; active compounds read low; strain lacks LuxN and CqsS sensors; 0 = neutral-control median; in the data active = activity change below about -75%, passing the limit was not always enough;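 also: luminescence divided by OD600 gain over 9 h not by final OD600 alone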
AHR act = activates the human aryl hydrocarbon receptor | AID 2796 | AHR-responsive luciferase reporter cells, luminescence | activation, % at 5 µM | 320,000 compounds, 2.5% hits | P35869; in the data active = activation above about 47%;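 also: 0% = vehicle wells and 100% = reference agonist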
NTR1 ag = agonists of human neurotensin receptor NTR1; P30989; activation, % at 20 µM; NTR1-U2OS beta-arrestin-GFP spot imaging, agonist mode; 330,000 compounds, 0.17% hits;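 active = activation at or above 40% of the spot to cytoplasm intensity ratio, with at least 20 cells analyzed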;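 also: 0% = DMSO without peptide and 100% = 100 nM NTR1 peptide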
Target sequence (P30989 whole entry, looked up): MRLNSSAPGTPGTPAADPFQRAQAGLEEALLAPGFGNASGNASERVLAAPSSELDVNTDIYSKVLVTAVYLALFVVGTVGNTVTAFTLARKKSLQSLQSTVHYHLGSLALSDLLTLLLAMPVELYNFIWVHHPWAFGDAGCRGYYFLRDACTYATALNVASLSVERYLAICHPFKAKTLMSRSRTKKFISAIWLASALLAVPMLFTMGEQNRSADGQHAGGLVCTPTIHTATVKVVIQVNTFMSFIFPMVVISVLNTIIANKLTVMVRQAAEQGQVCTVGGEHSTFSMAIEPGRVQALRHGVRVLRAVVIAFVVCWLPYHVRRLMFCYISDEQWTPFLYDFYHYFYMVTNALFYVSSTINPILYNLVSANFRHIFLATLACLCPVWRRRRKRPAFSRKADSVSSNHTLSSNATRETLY
GRIN3A LBD mod = NR3A (human) ligand-binding domain modulation; NR3A LBD differential scanning fluorimetry, Tm shift; 0% = protein alone, 100% = glycine-bound protein; Tm shift relative to glycine control, % at 25 µM; 340,000 compounds, 2.5% hits; AID 1259313;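 active = melting temperature shift of at least 10% of the positive control shift, at one fixed dose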
Numbers without * were called inactive. A selection: hits, their analogues and other compounds. The true share with any hit is near 6.2%.

How did Cn1c(=O)c2[nH]c(-c3ccccc3)c(O)c2n(C)c1=O do in these assays?
H9c2 protect: -9; Mot1-301 SUMO: -10; AI-2 QS modul: 3; AHR act: 22; NTR1 ag: 0; GRIN3A LBD mod: 12*

What do the screens show for `COc1cc(/C=N/NC(=O)Cc2csc(C)n2)ccc1OCC(C)C`?
H9c2 protect: -5; AI-2 QS modul: 4; AHR act: 6; NTR1 ag: -1; GRIN3A LBD mod: -1

Results for O=C(Nc1ccccc1N1CCCCC1)c1ccc(-c2cccc(Cl)c2)o1 ?
H9c2 protect: -2; Mot1-301 SUMO: 18; AI-2 QS modul: 20; AHR act: 13; NTR1 ag: 1; GRIN3A LBD mod: -4

What do the screens show for `N#CC(C#N)=NNc1ccc(S(=O)(=O)N2CCCCC2)cc1`?
H9c2 protect: -13; Mot1-301 SUMO: 15; AI-2 QS modul: 16; AHR act: -3; NTR1 ag: 0; GRIN3A LBD mod: 12*

Results for CC1=NN(c2ccccc2)C(=O)/C1=C/c1c(O)n(-c2ccc(F)cc2)[nH]c1=O ?
H9c2 protect: 1; Mot1-301 SUMO: -6; AI-2 QS modul: 31; AHR act: 21; NTR1 ag: 2; GRIN3A LBD mod: 11*

Results for Fc1ccc(C2c3[nH]c4ccccc4c3CCN2Cc2ccoc2)cc1 (stereo not given) ?
H9c2 protect: 2; Mot1-301 SUMO: 11; AI-2 QS modul: 18; AHR act: 51*; NTR1 ag: 3; GRIN3A LBD mod: -6

What do the screens show for `Cc1ccc(C)c(N2CCN(S(=O)(=O)c3ccc4c(c3)NC(=O)CO4)CC2)c1`?
H9c2 protect: -2; AI-2 QS modul: 10; AHR act: 3; NTR1 ag: 22; GRIN3A LBD mod: 11*

Results for Cc1ccc(Cl)c2sc(NC(=O)C3CC3)nc12 ?
H9c2 protect: -4; Mot1-301 SUMO: 1; AI-2 QS modul: 21; AHR act: 49*; NTR1 ag: 3; GRIN3A LBD mod: 0

How did N#CC1(NC(=O)COC(=O)Cn2[nH]c(=O)c3ccccc3c2=O)CCCCC1 do in these assays?
H9c2 protect: 74*; Mot1-301 SUMO: -23; AI-2 QS modul: 10; AHR act: 0; NTR1 ag: 0; GRIN3A LBD mod: 1

Results for O=C(NC1CCCCC1)c1ccc(-c2ccccc2)cc1 ?
H9c2 protect: -1; Mot1-301 SUMO: 10; AI-2 QS modul: 34; AHR act: -1; NTR1 ag: 0; GRIN3A LBD mod: -1

How did Cc1cccc(C(O)c2ncc(-c3ccc(F)cc3)[nH]2)c1C (stereo not given) do in these assays?
H9c2 protect: -5

Results for O=C(Cc1noc2ccccc12)Nc1ccc(Cl)cc1 ?
H9c2 protect: -6; Mot1-301 SUMO: 350; AI-2 QS modul: -84*; AHR act: 0; NTR1 ag: 1; GRIN3A LBD mod: 7

How did Cc1ccc(S(=O)(=O)N(CC(=O)NCC2CCCO2)C2CCCCC2)cc1 (stereo not given) do in these assays?
H9c2 protect: 2; Mot1-301 SUMO: -17; AI-2 QS modul: 21; AHR act: -1; NTR1 ag: -2; GRIN3A LBD mod: -3

Results for CCN(CC)S(=O)(=O)c1ccc(C(=O)Nc2cc3oc4ccccc4c3cc2OC)cc1 ?
H9c2 protect: -8; Mot1-301 SUMO: 12; AI-2 QS modul: 5; AHR act: 51*; NTR1 ag: 3; GRIN3A LBD mod: 11*

How did c1ccc2c(c1)-c1nc3ccccc3cc1C2N1CCCCC1 (stereo not given) do in these assays?
H9c2 protect: -1

What do the screens show for `Cc1ccc(NC(=O)CCNC(=O)c2ccc(Cl)cc2)nc1`?
H9c2 protect: -1; Mot1-301 SUMO: -14; AI-2 QS modul: 47; AHR act: 16; NTR1 ag: -1; GRIN3A LBD mod: 0

Results for COc1ccc2nc(/N=C/c3c(C)[nH]n(-c4ccc(C)cc4)c3=O)sc2c1 ?
H9c2 protect: -9; Mot1-301 SUMO: -14; AI-2 QS modul: 11; AHR act: 52*; NTR1 ag: -2; GRIN3A LBD mod: -8

What do the screens show for `CC(Sc1nnc(C2CC2)n1C1CC1)C(=O)Nc1ccccc1C#N` (stereo not given)?
H9c2 protect: 6; Mot1-301 SUMO: -2; AHR act: 5; NTR1 ag: -1; GRIN3A LBD mod: 2

How did Cc1cc(C(=O)Nc2ccccc2N2CCOCC2)ccc1[N+](=O)[O-] do in these assays?
H9c2 protect: 2; Mot1-301 SUMO: 0; AI-2 QS modul: 17; AHR act: 72*; NTR1 ag: 3; GRIN3A LBD mod: -1

Results for CCCC(=O)OCC1CN(Cc2ccco2)S(=O)(=O)c2c(F)cccc2O1 (stereo not given) ?
H9c2 protect: 11; GRIN3A LBD mod: 3

How did CC(=O)Nc1ccc(S(=O)(=O)Nc2cccc(-n3c(C)nc4ccccc4c3=O)c2)cc1 do in these assays?
H9c2 protect: 2; Mot1-301 SUMO: 1; AI-2 QS modul: 20; AHR act: -3; NTR1 ag: -1; GRIN3A LBD mod: 5

How did COc1ccccc1-c1nnc(Nc2nc3c(OC)cccc3s2)o1 do in these assays?
H9c2 protect: 1; Mot1-301 SUMO: -1; AI-2 QS modul: 23; AHR act: 111*; NTR1 ag: -2; GRIN3A LBD mod: 0

Results for COc1ccccc1NS(=O)(=O)c1cc(NC(=O)Nc2cccc(C)c2)ccc1N1CCCCC1 ?
H9c2 protect: -16; Mot1-301 SUMO: -14; AI-2 QS modul: 26; AHR act: 7; NTR1 ag: 1; GRIN3A LBD mod: 24*

How did O=C(NCc1ccccc1)c1c[nH]c2ccc(S(=O)(=O)Nc3ccc4c(c3)OCCO4)cc2c1=O do in these assays?
H9c2 protect: 8; Mot1-301 SUMO: -9; AI-2 QS modul: 49; AHR act: 9; NTR1 ag: 0; GRIN3A LBD mod: 12*

Results for COc1ccc(N2CCN(CC(=O)N3c4ccccc4CC3C)CC2)cc1 (stereo not given) ?
H9c2 protect: -2; Mot1-301 SUMO: 2; AI-2 QS modul: 16; AHR act: 0; NTR1 ag: -2; GRIN3A LBD mod: 1

What do the screens show for `COC(=O)c1ccc(CNS(=O)(=O)c2ccc3ccccc3c2)cc1`?
H9c2 protect: -12; Mot1-301 SUMO: 330*; AI-2 QS modul: 6; AHR act: 3; NTR1 ag: 4; GRIN3A LBD mod: 3

What do the screens show for `Cc1[nH]c(=O)[nH]c(=O)c1S(=O)(=O)Nc1ccc(Oc2ccccc2)cc1`?
H9c2 protect: 5; Mot1-301 SUMO: -15; AI-2 QS modul: 37; AHR act: -5; NTR1 ag: 0; GRIN3A LBD mod: 0

What do the screens show for `Cc1cc(NC(=O)CSc2nnc(C3CC3)n2Cc2ccccc2)no1`?
H9c2 protect: 3; Mot1-301 SUMO: 10; AI-2 QS modul: 11; AHR act: 0; NTR1 ag: 1; GRIN3A LBD mod: -1
